Source: PubChem BioAssay AID1159580 (chemical genetic matrix, 2015)
About 2,000 (36%) of roughly 5,500 compounds were called active. Inconclusive results (about 18%) are left out. Cut-off read from the data, not from the text of the source: active = normalized growth mostly below about 0.91 (no sharp cut-off); inconclusive = no clear call, values can overlap the other calls; inactive = mostly above about 0.92. The list shows a part of the results.

Experiment: chemical genetic growth profiling, strain panel (AID 1159580);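 note: tested at 20 µM; growth read once vehicle control cultures reached saturation at 30 °C; 1 = growth at the plate median or of vehicle wells; lower values mean less growth of the strain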
Conditions: S. cerevisiae deletion strains, growth OD

Measured: normalized growth

CC(=O)O[C@H]1CCC2(C)C3=C(CCC2C1(C)C)[C@@]1(C)CC[C@@H](C(C)CCC=C(C)C)[C@]1(C)CC3 (some centres not stated)
active: locus YIR030C, strain dcg1, stronger effect = lower value 1.08 [resistant] | locus YKL009W, strain mrt4, stronger effect = lower value 0.846 | locus YLR371W, strain rom2, stronger effect = lower value 1.1 [resistant]
inactive: locus YAL021C, strain ccr4, stronger effect = lower value 1.02 | locus YAL026C, strain drs2, stronger effect = lower value 1.03 | locus YAL030W, strain snc1, stronger effect = lower value 1.03 | locus YBL061C, strain skt5, stronger effect = lower value 1.04 | locus YBR009C, strain hhf1, stronger effect = lower value 1.03 | locus YBR021W, strain FUR4, stronger effect = lower value 0.912 | locus YBR023C, strain chs3, stronger effect = lower value 1.03 | locus YBR171W, strain sec66, stronger effect = lower value 1.05 | locus YBR229C, strain ROT2, stronger effect = lower value 1.04 | locus YBR231C, strain swc5, stronger effect = lower value 1.04 | locus YBR279W, strain paf1, stronger effect = lower value 1.02 | locus YCL011C, strain gbp2, stronger effect = lower value 1.04 | locus YCL016C, strain dcc1, stronger effect = lower value 1.03 | locus YCL029C, strain bik1, stronger effect = lower value 1.01 | locus YCL061C, strain MRC1, stronger effect = lower value 1.04 | locus YCL069W, strain vba3, stronger effect = lower value 1.03 | locus YCR088W, strain abp1, stronger effect = lower value 1.03 | locus YDL005C, strain med2, stronger effect = lower value 1.03 | locus YDL035C, strain GPR1, stronger effect = lower value 0.911 | locus YDL040C, strain nat1, stronger effect = lower value 1.03 | locus YDL074C, strain BRE1, stronger effect = lower value 0.973 | locus YDL101C, strain DUN1, stronger effect = lower value 1.02 | locus YDL185W, strain tfp1, stronger effect = lower value 1.05 | locus YDL192W, strain arf1, stronger effect = lower value 1.03 | locus YDR001C, strain nth1, stronger effect = lower value 1.03 | locus YDR069C, strain doa4, stronger effect = lower value 1.03 | locus YDR101C, strain arx1, stronger effect = lower value 1.02 | locus YDR137W, strain rgp1, stronger effect = lower value 1.02 | locus YDR150W, strain NUM1, stronger effect = lower value 1.05 | locus YDR159W, strain sac3, stronger effect = lower value 1.07 | locus YDR162C, strain NBP2, stronger effect = lower value 1.01 | locus YDR195W, strain ref2 1.03 | locus YDR297W, strain sur2, stronger effect = lower value 1.03 | locus YDR318W, strain mcm21, stronger effect = lower value 1.02 | locus YDR334W, strain swr1, stronger effect = lower value 1.04 | locus YDR335W, strain msn5, stronger effect = lower value 1.02 | locus YDR388W, stronger effect = lower value 1.06 | locus YDR392W, strain spt3, stronger effect = lower value 1.04 | locus YDR502C, strain sam2, stronger effect = lower value 1.01 | locus YEL003W, strain gim4, stronger effect = lower value 1.02 | locus YEL037C, strain rad23, stronger effect = lower value 1.02 | locus YEL061C, strain CIN8 (second series), stronger effect = lower value 1.03 | locus YEL061C, strain CIN8, stronger effect = lower value 1.04 | locus YER015W, strain faa2, stronger effect = lower value 1.03 | locus YER016W, strain bim1, stronger effect = lower value 1.04 | locus YER110C, stronger effect = lower value 1.06 | locus YER111C, strain swi4, stronger effect = lower value 1.04 | locus YER155C, strain BEM2 (second series), stronger effect = lower value 1.04 | locus YER155C, strain BEM2, stronger effect = lower value 1.03 | locus YER167W, strain BCK2, stronger effect = lower value 1.03 | locus YFR010W, strain ubp6, stronger effect = lower value 1.03 | locus YGL078C, strain dbp3, stronger effect = lower value 0.932 | locus YGL086W, strain mad1, stronger effect = lower value 1.02 | locus YGL167C, strain pmr1, stronger effect = lower value 1.04 | locus YGL173C, strain kem1, stronger effect = lower value 1.02 | locus YGL227W, strain vid30, stronger effect = lower value 1.03 | locus YGL240W, strain doc1, stronger effect = lower value 1.03 | locus YGL248W, strain PDE1, stronger effect = lower value 1 | locus YGL253W, strain hxk2, stronger effect = lower value 1.02 | locus YGR078C, strain PAC10, stronger effect = lower value 1 | locus YGR135W, strain pre9, stronger effect = lower value 1 | locus YGR229C, strain SMI1, stronger effect = lower value 0.963 | locus YGR252W, strain gcn5, stronger effect = lower value 0.884 | locus YHR013C, strain ard1, stronger effect = lower value 1.08 | locus YHR027C, strain rpn1, stronger effect = lower value 1.02 | locus YHR079C, strain IRE1 (second series), stronger effect = lower value 1.06 | locus YHR094C, strain hxt1, stronger effect = lower value 1.06 | locus YHR129C, strain ARP1, stronger effect = lower value 1.04 | locus YHR142W, strain chs7, stronger effect = lower value 1.04 | locus YHR200W, strain rpn10, stronger effect = lower value 1.03 | locus YIL066C, strain RNR3, stronger effect = lower value 1.02 | locus YIL073C, strain SPO22, stronger effect = lower value 1.06 | locus YIL125W, strain kgd1, stronger effect = lower value 1.01 | locus YJL092W, strain hpr5, stronger effect = lower value 1.03 | locus YJL095W, strain BCK1 (second series), stronger effect = lower value 1.03 | locus YJL095W, strain BCK1, stronger effect = lower value 1.03 | locus YJL115W, strain asf1, stronger effect = lower value 1.04 | locus YJL129C, strain trk1, stronger effect = lower value 1.07 | locus YJL134W, strain LCB3, stronger effect = lower value 1.04 | locus YJL154C, strain vps35, stronger effect = lower value 1.03 | locus YJL164C, strain tpk1, stronger effect = lower value 1.02 | locus YJL166W, strain qcr8, stronger effect = lower value 1.03 | locus YJL168C, strain set2, stronger effect = lower value 1.06 | locus YJL187C, strain SWE1 (second series), stronger effect = lower value 0.989 | locus YJL187C, strain SWE1, stronger effect = lower value 1.01 | locus YJR043C, strain POL32, stronger effect = lower value 0.941 | locus YJR075W, strain HOC1, stronger effect = lower value 1.04 | locus YKL068W, stronger effect = lower value 1.04 | locus YKL085W, strain MDH1 (second series), stronger effect = lower value 1.03 | locus YKL085W, strain MDH1, stronger effect = lower value 1.03 | locus YKL160W, strain elf1, stronger effect = lower value 1.02 | locus YKR001C, strain vps1, stronger effect = lower value 0.997 | locus YKR026C, strain gcn3, stronger effect = lower value 1.04 | locus YKR091W, strain srl3, stronger effect = lower value 1.03 | locus YLL001W, strain dnm1, stronger effect = lower value 1.03 | locus YLL026W, stronger effect = lower value 1.02 | locus YLL041C, strain sdh2, stronger effect = lower value 1.05 | locus YLR027C, strain aat2, stronger effect = lower value 1.04 | locus YLR039C, strain RIC1, stronger effect = lower value 1.08 | locus YLR058C, strain SHM2, stronger effect = lower value 1.01 | locus YLR102C, strain apc9, stronger effect = lower value 1.05 | locus YLR221C, strain rsa3, stronger effect = lower value 1.03 | locus YLR258W, strain gsy2, stronger effect = lower value 1.04 | locus YLR262C, strain YPT6 (second series), stronger effect = lower value 1.02 | locus YLR262C, strain YPT6, stronger effect = lower value 0.994 | locus YLR268W, strain sec22, stronger effect = lower value 1.02 | locus YLR320W, strain mms22, stronger effect = lower value 1.05 | locus YLR330W, strain CHS5, stronger effect = lower value 1.03 | locus YLR342W, strain FKS1 (second series), stronger effect = lower value 0.953 | locus YLR342W, strain FKS1, stronger effect = lower value 1.04 | locus YLR357W, strain rsc2, stronger effect = lower value 1.04 | locus YLR370C, strain arc18, stronger effect = lower value 1.02 | locus YLR384C, strain iki3, stronger effect = lower value 1.05 | locus YLR418C, strain cdc73, stronger effect = lower value 1.09 | locus YML016C, strain PPZ1, stronger effect = lower value 1.05 | locus YML032C, strain rad52, stronger effect = lower value 0.994 | locus YML120C, strain ndi1, stronger effect = lower value 1.03 | locus YML124C, strain tub3, stronger effect = lower value 1.06 | locus YMR058W, strain fet3, stronger effect = lower value 1.03 | locus YMR078C, strain ctf18, stronger effect = lower value 1.08 | locus YMR125W, strain sto1, stronger effect = lower value 1.03 | locus YMR129W, stronger effect = lower value 1.03 | locus YMR205C, strain PFK2, stronger effect = lower value 1.04 | locus YMR223W, strain ubp8, stronger effect = lower value 1.01 | locus YMR231W, strain pep5, stronger effect = lower value 1 | locus YMR307W, strain GAS1, stronger effect = lower value 0.972 | locus YNL067W, strain RPL9B, stronger effect = lower value 0.969 | locus YNL071W, strain lat1, stronger effect = lower value 1.03 | locus YNL209W, strain ssb2, stronger effect = lower value 1.04 | locus YNL233W, strain BNI4, stronger effect = lower value 1.04 | locus YNL248C, strain rpa49, stronger effect = lower value 1.02 | locus YNL250W, strain rad50, stronger effect = lower value 1.04 | locus YNL271C, strain bni1, stronger effect = lower value 1.05 | locus YNL298W, strain CLA4, stronger effect = lower value 0.986 | locus YNL307C, strain MCK1, stronger effect = lower value 1.07 | locus YNL322C, strain KRE1 (second series), stronger effect = lower value 1.03 | locus YNR049C, strain mso1, stronger effect = lower value 1.03 | locus YNR052C, strain pop2, stronger effect = lower value 0.99 | locus YOL012C, strain htz1 1.57 | locus YOL147C, strain pex11, stronger effect = lower value 1.05 | locus YOR001W, strain rrp6, stronger effect = lower value 1.01 | locus YOR061W, strain CKA2, stronger effect = lower value 0.996 | locus YOR069W, strain VPS5, stronger effect = lower value 1.03 | locus YOR070C, strain gyp1, stronger effect = lower value 1.01 | locus YOR080W, strain dia2, stronger effect = lower value 1.02 | locus YOR083W, strain WHI5, stronger effect = lower value 1.01 | locus YOR106W, strain vam3, stronger effect = lower value 1 | locus YOR136W, strain idh2, stronger effect = lower value 1.04 | locus YOR144C, strain elg1, stronger effect = lower value 1.04 | locus YOR184W, strain ser1, stronger effect = lower value 0.926 | locus YOR265W, strain rbl2, stronger effect = lower value 1.03 | locus YOR270C, strain vph1, stronger effect = lower value 0.999 | locus YOR290C, strain snf2, stronger effect = lower value 1.02 | locus YOR316C, strain cot1, stronger effect = lower value 1.06 | locus YPL051W, strain arl3, stronger effect = lower value 1.01 | locus YPL078C, strain atp4, stronger effect = lower value 1.02 | locus YPL106C, strain sse1, stronger effect = lower value 1.09 | locus YPL240C, strain hsp82, stronger effect = lower value 1.03 | locus YPL241C, strain CIN2, stronger effect = lower value 1.05 | locus YPR119W, strain clb2, stronger effect = lower value 1.06 | locus YPR141C, strain kar3, stronger effect = lower value 1.08 | locus YPR163C, strain tif3, stronger effect = lower value 1.04 | locus YPR167C, strain met16, stronger effect = lower value 1.03 | strain wtn01, stronger effect = lower value 0.997
